Measured values: PubChem BioAssay (NCATS)
Inconclusive results are not listed. Calls of active or inactive are those of the source. Calls follow the shape of the dose curve; as a rule, active = well fitted curve in the direction sought with a large enough effect; inconclusive = small, poorly fitted or top-dose-only effect, or another doubt; inactive = no such curve, though single readings can be large; an effect the other way counts as inactive or inconclusive.

Assays:
[1] = biological target: Cellular tumor antigen p53 (Homo sapiens) (UniProt P04637); experiment: Primary qHTS for small molecule compounds that upregulate eGFP-tagged delta133p53alpha (in N-terminal) cells. (AID 2060322); conditions: NCI-H358 eGFP-delta133p53alpha fluorescence, 24 h; activation: stronger effect = higher value;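 also: series mostly up to about 56 µM; 0% = DMSO vehicle and 100% = reference activator; nearly all actives have a fitted effect of over 75% in size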
Outline: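 NCI-H358 cells pre-induced 24 h with 10 ng/ml doxycycline to express N-terminal eGFP-delta133p53alpha, then dosed 24 h at 37C without doxycycline; fixed, Hoechst-stained, GFP intensity by laser scanning cytometry, normalized to DMSO (0%) and 57.5 uM 5-azacytidine (100%).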

[2] = biological target: Aldehyde dehydrogenase, mitochondrial (Homo sapiens) (UniProt P05091); experiment: qHTS for Inhibitors of the Aldehyde Dehydrogenase Family (ALDH2) Primary screen (AID 2061308);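 also: plate controls were vehicle for no effect and reference inhibitor for full effect; nearly all actives have a fitted effect of over 55% in size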
[3] = biological target: Retinaldehyde dehydrogenase 3 (Homo sapiens) (UniProt P47895); experiment: qHTS for Inhibitors of the Aldehyde Dehydrogenase Family (ALDH1A3) Primary screen (AID 2061315);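 also: plate controls were DMSO vehicle for no effect and reference inhibitor for full effect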

Cellular tumor antigen p53 (Homo sapiens), sequence (P04637 whole entry, looked up): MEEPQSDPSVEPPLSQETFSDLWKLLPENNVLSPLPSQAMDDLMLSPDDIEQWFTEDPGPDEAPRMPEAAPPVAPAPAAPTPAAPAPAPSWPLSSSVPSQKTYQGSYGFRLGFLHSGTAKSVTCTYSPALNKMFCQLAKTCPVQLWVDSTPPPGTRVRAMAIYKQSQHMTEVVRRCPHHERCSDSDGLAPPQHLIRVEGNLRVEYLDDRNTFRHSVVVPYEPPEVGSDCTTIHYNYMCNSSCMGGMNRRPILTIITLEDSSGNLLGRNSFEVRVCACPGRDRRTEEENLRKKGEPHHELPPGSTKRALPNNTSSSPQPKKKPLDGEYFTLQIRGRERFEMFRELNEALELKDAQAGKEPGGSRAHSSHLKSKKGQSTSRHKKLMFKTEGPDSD

C/C=C(\C)C(=O)O[C@@H](C)[C@H]1CC[C@]2(O)C3CCC4C[C@@H](OC5CC(OC)C(OC6CC(OC)C(OC7CC(OC)C(OC8OC(C)C(OC9OC(CO)C(O)C(O)C9O)C(OC)C8O)C(C)O7)C(C)O6)C(C)O5)CC[C@]4(C)C3[C@H](O)[C@@H](O)[C@]12C (some centres undefined)
inactive: activation [1] 8.04% | activity change, negative = inhibition [2] 4.67% [at 11.2 µM] | activity change, negative = inhibition [3] -5.31% [at 11.2 µM]

COc1c2cc(c(O)c1OC)-c1cc(ccc1O)CCC(O)CCCC2 (centres undefined)
inactive: activation [1] 11.5% | Potency [2] | Potency [3]

COCCCNC(=O)c1ccc(Cn2c(=O)c3ccccc3n(Cc3ccc(C(C)C)cc3)c2=O)cc1
inactive: activation [1] 7% | Potency [2] | Potency [3]

COC(=O)[C@@H](NC(=O)[C@H](CC(C)C)NC(=O)N(Cc1ccccc1)C[C@@H](O)[C@H](Cc1ccccc1)NC(=O)OC(C)(C)C)C(C)C
inactive: activation [1] 19.7% | activity change, negative = inhibition [2] -10% [at 11.2 µM] | activity change, negative = inhibition [3] 16.3% [at 11.2 µM]

CC1(C)CCCC2(C)C1CC=C1C(=O)OC(O)C12O (centres undefined)
inactive: activation [1] -6.11% | Potency [2] | Potency [3]

C/C(=C\CCC(C)CCO)C(=O)OC[C@H]1O[C@@H](O[C@@H]2OC=C(C(=O)O)[C@H]3CC[C@](C)(O)[C@@H]23)C(O)[C@@H](O)C1O (some centres undefined)
inactive: activation [1] -20.5% | Potency [2] | Potency [3]

C=C(CO)C12OC1C1(C)C(=CC2=O)C(O)C(O)CC1C (centres undefined)
inactive: activation [1] 17.9% | Potency [2] | Potency [3]

CC(C)C(C#N)O[C@@H]1O[C@H](CO[C@@H]2O[C@@H](C)[C@H](O)[C@@H](O)[C@H]2O)[C@@H](O)[C@H](O)[C@H]1O (some centres undefined)
inactive: activation [1] -3.82% | Potency [2] | Potency [3]
